Screening data from PubChem BioAssay.
D3 ag: qHTS of D3 Dopamine Receptor Agonist: qHTS; D3R DiscoveRx beta-arrestin cells, luminescence, 90 min; 410,000 compounds, 0.58% hits; max activation, %; D(3) dopamine receptor (Homo sapiens), P35462; in the data active = max activation above about 30%
Target sequence (P35462 whole entry, looked up): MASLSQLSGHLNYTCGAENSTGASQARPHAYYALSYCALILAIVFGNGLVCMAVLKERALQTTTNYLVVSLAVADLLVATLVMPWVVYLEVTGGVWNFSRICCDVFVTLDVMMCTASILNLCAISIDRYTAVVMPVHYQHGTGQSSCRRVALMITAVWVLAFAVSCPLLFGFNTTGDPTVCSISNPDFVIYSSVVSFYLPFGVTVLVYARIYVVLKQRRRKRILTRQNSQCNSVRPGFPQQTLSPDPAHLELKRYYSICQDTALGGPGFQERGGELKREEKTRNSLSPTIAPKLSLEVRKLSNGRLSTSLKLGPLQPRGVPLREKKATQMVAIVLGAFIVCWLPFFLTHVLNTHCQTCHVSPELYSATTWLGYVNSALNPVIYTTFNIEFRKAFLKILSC
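Cells at 1500/well, incubated overnight, then treated with pinned compounds (dopamine as control) for 90 min at 37 degrees C. DiscoveRx reagent added for 30 - 60 minutes at room temperature; luminescence read.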
IL1B secr inh: qHTS for Inhibitors of Inflammasome Signaling: IL-1-beta AlphaLISA Primary Screen; THP-1 LPS/ATP IL-1B secretion, AlphaLISA, 16 h; hits give low values; activity change, % at 57.5 µM; 360,000 compounds, 4.7% hits; in the data active = activity change below about -50%; inconclusive = mostly about -30% to -49%
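THP-1 cells pretreated 1 hr with compounds (up to 57.5 uM final), then stimulated with LPS (250 ng/mL final) plus ATP (1.25 mM final); secreted IL-1B measured by AlphaLISA after 16 hr, decreased signal indicating inhibition.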
Integrin act MD: qHTS for Activators of Integrin-Mediated Alleviation for Muscular Dystrophy. alpha7betagal myoblasts, beta-gal FDG fluorescence, 48 h. Potency, µM (titrated, usually from 38.3 µM), actives largely listed as activators. 350,000 compounds, 0.064% hits; also: nearly all actives have a fitted effect of over 60% in size
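alpha7betagal+/- myoblasts (passage 13, 250/well) treated 48 h at 37C with compounds at 1:260 dilution of DMSO stock. Lysed, then beta-galactosidase activity read as FDG fluorescence (ex 480/em 540) after 30 min, with pre-read for autofluorescence.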
ATXN2 expr inh: Primary qHTS for Inhibitors of ATXN expression | HEK-293 ATXN2-luciferase reporter, luminescence, 24 h | Potency, µM (doses to about 57 µM), hits mostly inhibitors | 360,000 compounds, 0.72% hits; also: nearly all actives have a fitted effect of over 55% in size
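ATXN2-luciferase reporter cells (luciferase flanked by upstream and downstream ATXN2 gene portions) were treated 24 h at 37 °C with compounds at up to 57 uM. SteadyGlo luminescence gave expression; GF-AFC fluorescence gave viability.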
ATXN viability: Viability Counterscreen for Primary qHTS for Inhibitors of ATXN expression; Potency, µM (top dose mostly 56.7 µM), hits mostly cytotoxic; S2 cells (HEK-293 line with an ATXN2-luciferase reporter) viability, CellTiter-Fluor protease fluorescence, 24 h; 400,000 compounds, 0.49% hits; AID 651635, 2014; also: nearly all actives have a fitted effect of over 40% in size
D3 antag: qHTS of D3 Dopamine Receptor Antagonist: qHTS. max response, negative = inhibition, %. D3R cells, DiscoveRx beta-arrestin luminescence, antagonist mode; hits give low values. 360,000 compounds, 2.5% hits. AID 652054, 2013; in the data active = max response below about -50%; inconclusive = no clear call, values can overlap the other calls
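Cells plated overnight at 1500 cells/well, then exposed to library compounds with dopamine controls for 90 minutes at 37 degrees C. DiscoveRx reagent added for 30–60 minutes at room temperature; luminescence read, quantitative HTS format.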
Numbers stand for hits; – = inactive; ? = inconclusive; · = no result shown; ! = a repeat was not active; [ ] = another dose, or the depositor's remark. In the library only some 7% were active in any assay of this set; here they are far more common. Unless noted, calls follow the shape of the dose curve; as a rule, active = well fitted curve in the direction sought with a large enough effect; inconclusive = small, poorly fitted or top-dose-only effect, or another doubt; inactive = no such curve, though single readings can be large; an effect the other way counts as inactive or inconclusive.

SMILES	D3 ag	IL1B secr inh	Integrin act MD	ATXN2 expr inh	ATXN viability	D3 antag
CC[C@]12c3[nH]c4cc(-c5ccco5)ccc4c3CCN1C(=O)[C@@H](CC(=O)NCCC1=CCCCC1)C[C@@H]2C(=O)N1CCN(C(=O)C2CC2)CC1	–	-50	–	?	?	?
Cc1cc(C)c(C)c(S(=O)(=O)NC(C(=O)NCCc2ccco2)C(C)C)c1C (stereo not given)	–	–	–	·	–	–
CC1(C)CC(=O)c2sc(NC(=O)CCS(=O)(=O)c3ccccc3)nc2C1	–	-82	–	?	·	–
CN(C)CCCCOc1ccccc1F	–	–	–	–	–	–
Cn1c(N2CCN(S(=O)(=O)c3ccc(F)cc3)CC2)nc2ccccc21	–	–	–	–	–	–
CCOc1cc(NC(=S)Nc2ccc(Cl)cc2)c(OCC)cc1NC(C)=O	–	–	–	–	–	–
O=C(N/N=C/c1cccnc1)c1cccc(Cl)c1	–	–	–	–	–	–
Cc1ccc(Nc2nc(N)nc(CSc3nc4ccccc4s3)n2)cc1	45!	-70	–	?	·	–
Cc1cc(C)n2nc(C(=O)Nc3nnc(C4CC4)s3)nc2n1	–	–	–	–	–	–
O=C(Nc1ccc(N2CCN(C(=O)c3cccs3)CC2)cc1)c1cccnc1	–	-52	–	–	–	–
CCOC(=O)CN1N=C(/C=C/c2ccc(C(C)C)cc2)CCC1=O	–	-56	–	–	–	–
CCOc1ccc(-n2cc(-c3ccccc3)c3c(=O)[nH]cnc32)cc1	–	-66.7	–	–	–	–
CSc1nc2n(n1)C(C)C1=C(CCCC1=O)N2 (stereo not given)	–	–	–	–	–	–
FC(F)(F)c1ccccc1/C=N/N1CCN(Cc2ccccc2)CC1	–	–	–	–	?	-66
CCC(OCC(O)CN1CCN(CCN2C(=O)c3cccc4cccc(c34)C2=O)CC1)c1ccccc1 (stereo not given)	–	-92	–	?	?	–
Cn1cnc([N+](=O)[O-])c1Oc1cccc(O)c1	–	-105.4	–	–	–	–
COc1cc(CN2CCN(c3ccccc3F)CC2)cc(OC)c1O	43	–	–	–	–	?
O=C1NC[C@@H](CCCCN2C[C@H](Cc3ccccc3)N(CC3CCCCC3)C(=O)C2=O)N(CC2CCCCC2)C1=O	–	–	·	–	14.1µM	–
CC(C)(C)NC(=S)Nc1cccc(C(F)(F)F)c1	–	-90.4	–	–	–	–
O=C(Nc1ccc(Cl)cn1)c1ccc(Oc2ccccc2)cc1	–	-67	–	–	–	–
O=C(CSc1ncnc2ccccc12)N1CCNC1=O	–	–	–	·	–	–
Oc1ccc(/C=N/Nc2ccnc3cc(Cl)ccc23)cc1O	–	–	–	?	31.6µM	?
O=C(c1ccco1)N1CCC(c2nc3c(nnn3Cc3c(Cl)cccc3Cl)c(=O)[nH]2)CC1	–	–	–	–	?	–
CC(=O)CS(=O)(=O)c1ccc(Oc2ccc(S(=O)(=O)CC(C)=O)cc2)cc1	–	–	–	–	?	–
CC(=O)CC(=O)Nc1nc(C)cc(C)n1	–	–	–	–	–	–
SMILES	D3 ag	IL1B secr inh	Integrin act MD	ATXN2 expr inh	ATXN viability	D3 antag
CC1CCN(c2oc(-c3ccccc3Cl)nc2C#N)CC1	–	-52	–	–	–	–
CCc1cc2c(=O)c(-c3ccc4c(c3)OCCO4)coc2cc1OS(C)(=O)=O	–	-87	–	–[11.3 µM]	–	–
O=C1C(NS(=O)(=O)c2cccs2)=C(N2CCOCC2)C(=O)c2ccccc21	–	–	–	–	–	–
O=C(CSCc1ccccc1Cl)N1CCN(c2ccc(F)cc2)CC1	–	·	·	·	·	·
Nc1ncnc(Nc2ccccc2)n1	–	–	·	–	–	–
Cc1c(Cl)cccc1Nc1nc(N)nc(CN2CCc3ccccc3C2)n1	–	?	–	–	–	-64
COc1ccc(N2CCN(C(CNC(=O)OCc3ccccc3)c3ccco3)CC2)cc1 (stereo not given)	–	-75.8	–	–	–	–
N#CNC(=Nc1cccc(Cl)c1)Oc1ccccc1	–	–	–	·	–	–
